ALR inh: inhibitors of human sulfhydryl oxidase ALR. inhibition, % (test concentration not listed). 290,000 tested, 3.8% active. AID 485317. purified ALR, DTT oxidation, H2O2 HRP-luminol luminescence. P55789;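 active = mean replicate inhibition above about 79%, with every replicate also reaching it, limit read from the data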
Target sequence (P55789 whole entry, looked up): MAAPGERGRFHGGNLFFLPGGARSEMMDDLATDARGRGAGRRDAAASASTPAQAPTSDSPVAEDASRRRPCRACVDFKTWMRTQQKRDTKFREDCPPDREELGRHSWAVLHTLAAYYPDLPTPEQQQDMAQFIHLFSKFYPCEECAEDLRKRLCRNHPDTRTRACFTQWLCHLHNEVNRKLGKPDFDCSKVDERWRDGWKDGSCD
Efflux pump inh: antifungal efflux pump inhibition, Nile Red retention. S. cerevisiae Candida pump triplex. inhibition, % at 10 µM. 330,000 tested, 0.44% active. AID 485275;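 active = plate passing quality check with inhibition over a set limit, or well fluorescence over plate mean plus 4 SD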;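 note: Nile Red retained in pooled yeast measured as flow cytometry median fluorescence; 0% = buffer negative control and 100% = Enniatin B positive control; higher means more Nile Red kept so more efflux inhibition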
PABP FP inh: PABP-poly(A) binding inhibition; PABP-poly(A) RNA binding, fluorescence polarization; inhibition, % at 35 µM; 290,000 tested, 1% active;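 note: calls also rest on retests at 20 µM and on dose response follow-up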
UBC9 SUMO inh: blocks human SUMOylation mediated by UBC9; AID 2006; 290,000 tested, 0.36% active; HTRF SUMOylation assay, SAE1/SAE2 + UBC9, in vitro; P63279; inhibition, % at 35 µM; in the data active = inhibition above about 50%, passing the limit was not always enough
Target sequence (P63279 whole entry, looked up): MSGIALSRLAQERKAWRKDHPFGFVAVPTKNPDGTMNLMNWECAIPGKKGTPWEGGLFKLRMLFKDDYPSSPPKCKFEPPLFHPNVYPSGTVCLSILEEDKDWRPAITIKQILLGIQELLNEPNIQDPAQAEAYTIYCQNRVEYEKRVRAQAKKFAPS
PABP1 MLLE inh: blocks PAM2 peptide binding to the PABP1 MLLE domain | GST-MLLE / FITC-PAM2 fluorescence polarization | inhibition, % at 20 µM | 360,000 tested, 0.36% active | AID 588489; in the data active = inhibition above about 35%, passing the limit was not always enough;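 note: plate controls were DMSO wells with GST-MLLE for no effect and wells lacking GST-MLLE protein for full effect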
eIF4H inh: inhibitors of RNA binding by human eIF4H. AID 2012. inhibition, % at 35 µM. Q15056. eIF4H fluorescence polarization binding assay. 290,000 tested, 0.94% active;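 note: calls also rest on retests at 20 µM and on dose response follow-up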
An asterisk follows results filed as active; ? = inconclusive; . = not tested or not shown; + = active, no number. This is a sample that favours compounds with a hit; in the whole collection about 4.7% have one here. Unless noted, the rule behind the calls is not given here.

SMILES	ALR inh	Efflux pump inh	PABP FP inh	UBC9 SUMO inh	PABP1 MLLE inh	eIF4H inh
CCN(CC)C(=O)Cn1cc(C(=O)C(=O)N(C)C2CCN(C)CC2)c2ccccc21	-1	-2	-3	19	-5	-9
O=C(/C=C/c1cccs1)N1CCN(Cc2ccc3c(c2)OCO3)CC1	-6	0	9	-10	-1	1
Nc1ccc2nc(Cc3ccccc3)[nH]c2c1	100*	0	14	20	-10	-4
O=C(NC1CCCC1)c1cccc(S(=O)(=O)N2CCCC2)c1	-2	0	.	.	5	.
OC(CNCc1ccc(Cl)cc1)C(F)(F)F (stereo unspecified)	-21	0	0	2	-1	5
CN(CCCS(=O)(=O)[O-])c1ccc(/C=C/c2ccc3ccccc3[n+]2C)cc1	16	0	35	-18	-124	9
CCCCCCCCCCn1ccc(=N)cc1	.	1	2	12	3	0
O=C(CSc1nnc(CNC(=O)c2ccco2)o1)Nc1ccc(Br)cc1	99*	0	-5	11	22	-1
COc1ccccc1CNc1nc2ccccc2n1CCN1CCCCC1	98*	0	-12	-23	-4	6
Cn1cccc1/C=N/n1c(-c2ccco2)n[nH]c1=S	26	0	8	14	-39	-3
COCCCNC(=O)/C(C#N)=c1\s/c(=C\c2ccccc2OC(F)F)c(=O)n1CCCOC	22	0	10	-5	-8	55*
COc1cc(OC)cc(C(=O)NCc2ccc3c(c2)cc(C)n3C)c1	-4	0	-2	-13	78	69
Cc1ccc(CN2CCN(Cc3ccccc3C(F)(F)F)CC2)cc1	2	0	21	-8	-2	-4
CCCCNc1cc(F)nc(N)n1	-18	0	-1	6	24	59
Cc1cc(C)c(Nc2cc(S(=O)(=O)O)c(N)c3c2C(=O)c2ccccc2C3=O)c(C)c1	.	0	+	45	15	92
CCN(CC)CCCNC(=O)c1cc(Cl)c(NC(=O)C2=C(C)OCCS2)cc1OC	-4	0	55*	4	-12	93*
COc1ccc(F)cc1-c1cc(C(=O)NC2CCCCC2)[nH]n1	.	.	.	.	6	.
O=C(CN1C2=NCCN2c2ccccc21)C12CC3CC(CC(C3)C1)C2	98*	0	-1	8	-14	-13
O=S(=O)(Nc1c(S(=O)(=O)c2ccccc2)c2nc3ccccc3nc2n1C1CCCCC1)c1ccccc1	-8	0	0	99*	0	12
CCCCc1ccc(/C=C2\C(=O)c3ccccc3C(O)=C2C(=O)OCC)cc1	-11	1.1*	8	2	.	0
CC(C)C(=O)N(c1ccc2oc(=O)sc2c1)S(=O)(=O)c1ccccc1	96*	0	2	-11	20	-13
CSc1ccc2c(c1)N(CCC1CCCCN1C)c1ccccc1S2 (stereo unspecified)	99*	0	6	12	-3	-12
CCc1ccc(NC(=O)/C(C#N)=C\c2ccc(OC)c(C(=O)O)c2)cc1	99*	0	0	8	5	-2
O=C(C1=C[C@H](c2coc3ccccc3c2=O)C[C@H](OCCCCO)O1)N1CCOCC1	.	0	-1	6	8	0
O=C1c2c(O)cc(O)cc2O[C@H](c2ccc(O)c(O)c2)[C@@H]1O	99*	0	5	5	.	2
SMILES	ALR inh	Efflux pump inh	PABP FP inh	UBC9 SUMO inh	PABP1 MLLE inh	eIF4H inh
CN1CCc2c(sc3c2C(=O)NC(c2ccco2)N3)C1 (stereo unspecified)	0	0	45	19	-23	50
CCN(CC)Cc1cc(O)c(CN(CC)CC)cc1O	.	.	-3	42	74*	?
CCc1ccc(NC(=O)c2ccc3c(c2)C(=O)N(Cc2ccco2)C3=O)cc1	1	0	4.4*	24	16	57*
C[C@H](CO)N1C[C@H](C)[C@@H](CN(C)C(=O)Nc2ccc(C(F)(F)F)cc2)Oc2ccc(NC(=O)Cc3ccccc3)cc2C1=O	4	1	.	.	-5	.
O=C(CC(=O)N/N=C/c1ccc(O)cc1)N/N=C/c1ccc(O)cc1	99*	0	2	0	4	-7
Nc1nc(-c2ccc3c(c2)OCCO3)cs1	99*	0	25	22	-2	-2
COc1ccc(/C=N/Nc2cc(N(C)C)nc(N(C)C)n2)cc1	2	0	-3	95*	25	-5
COCc1cc(C)nc(SCc2ccc(Br)cc2)c1C#N	-7	0	.	.	-2	.
O=c1c(OC2OC(CO)C(O)C(O)C2OC2OC(CO)C(O)C(O)C2OC2OC(CO)C(O)C(O)C2O)c(-c2ccc(O)c(O)c2)oc2cc(O)cc(O)c12 (stereo unspecified)	99*	0	34	-14	9	37
CCc1ccccc1OCC(=O)NNCC(=O)Nc1cccc(C#N)c1	0	0	.	.	-17	.
Cc1cc(Oc2cccc3c2S(=O)(=O)N(C2CCCC2)CC(COCc2ccccc2)O3)cc(C)c1C (stereo unspecified)	.	.	.	.	-9	.
COc1ccc(NC(=O)C(OC(=O)Cn2cnc3c2c(=O)n(C)c(=O)n3C)c2ccccc2)cc1Cl (stereo unspecified)	.	.	.	.	-14	.
Clc1ccc2c(N/N=C/c3ccccc3Br)ccnc2c1	-1	-2	-2	-16	-4	-12
Cc1ccc(NC(=O)c2ccc(NCc3ccco3)c([N+](=O)[O-])c2)cc1Cl	-15	0	-3	7	-83	60
CCOc1ccc(NC(=O)CSc2nc(=O)n(CCCN3CCOCC3)c3c2CCC3)cc1	97*	0	.	.	-2	.
COc1cc(/C=N/Nc2nc3ccccc3[nH]c2=O)ccc1O	99*	0	?	-2	7	17
Cc1ccc(CN2C3=NCCN3c3ccccc32)cc1	.	0	-2	6	-3	-6
CC(CCC(=O)O)C1CCC2C3CC(O)C4CC(O)CC[C@]4(C)C3CCC12C (stereo partly specified)	.	.	.	.	4	.
COc1ccccc1N(C)S(=O)(=O)c1ccc(C(=O)Nc2ccc(C)cc2C)cc1	.	.	.	.	2	.
CCc1nc(SCC(=O)Nc2ccc(N(C)C)cc2)n[nH]1	98*	0	.	.	-7	.
COc1cc(/C=C/C(=O)OCC(=O)NNC(=O)c2cc(Cl)ccc2OC)ccc1O	19	0	.	.	2	.
CC(=O)Nc1nc2n(n1)C(c1ccc(F)cc1)C=C(c1ccccc1)N2 (stereo unspecified)	24	0	7	41	34	-8
CCC(=O)NC1=C(Cl)C(=O)C(NC(=O)CC)=C(Cl)C1=O	.	.	8	76*	37	2
Cc1cc(C(=O)COC(=O)c2ccc3c(c2)NC(=O)CS3)c(C)n1CC1CCCO1 (stereo unspecified)	16	0	-3	21	19	21
CC(C)NC(=O)C1CCN(C2CCN(C(=O)c3scc4c3CCCC4)CC2)CC1	-22	0	-8	6	-15	0
O=c1nc(/C=C/c2cccn2-c2ccc([N+](=O)[O-])cc2)cc(C(F)(F)F)[nH]1	-15	0	+	45	-75	60*

Assay outcomes as filed in PubChem.
